Structures can show the parent of a compound that is named as a salt.
Test system: K562 SF3B1 K700E vs K562 SF3B1 WT
Assay: surviving fraction ratio K562 SF3B1 K700E / K562 SF3B1 WT (each relative to DMSO); higher = less selective killing of SF3B1 K700E cells
Settings: 5 days
Procedure, shortened: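 Isogenic K562 cells carrying an engineered SF3B1 hotspot allele and matched SF3B1 wild-type cells were screened against an in-house 80-compound library in 384-well plates. Plates were seeded at 250 cells per well, and compounds were added 24 h later at 0.5, 1, 5, 10, 50, 100, 500 and 1,000 nM, with continuous culture for 5 d. Viability was read by CellTiter-Glo. The value is the mutant-to-wild-type ratio of surviving fractions, each normalised to DMSO.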

Structure (SMILES)	surviving fraction ratio K562 SF3B1 K700E / K562 SF3B1 WT (0.5nM)	surviving fraction ratio K562 SF3B1 K700E / K562 SF3B1 WT (1nM)	surviving fraction ratio K562 SF3B1 K700E / K562 SF3B1 WT (5nM)	surviving fraction ratio K562 SF3B1 K700E / K562 SF3B1 WT (10nM)	surviving fraction ratio K562 SF3B1 K700E / K562 SF3B1 WT (50nM)	surviving fraction ratio K562 SF3B1 K700E / K562 SF3B1 WT (100nM)	surviving fraction ratio K562 SF3B1 K700E / K562 SF3B1 WT (500nM)	surviving fraction ratio K562 SF3B1 K700E / K562 SF3B1 WT (1000nM)
Cn1c(=O)n(-c2ccc(C(C)(C)C#N)cc2)c2c3cc(-c4cnc5ccccc5c4)ccc3ncc21	0.991	0.985	0.8	0.854	0.811	0.838	1.28	1.45
Nc1nc(=S)c2[nH]cnc2[nH]1 [6-thioguanine]	0.927	0.836	0.914	0.819	0.78	0.792	0.828	0.777
CCCS(=O)(=O)Nc1ccc(F)c(C(=O)c2c[nH]c3ncc(Cl)cc23)c1F	1.33	1.07	1.13	0.874	1.13	0.998	1.1	1.06
C[C@H](CN(C)C)Oc1nc(Nc2cc3cccc(Cl)c3cn2)cnc1C#N	0.863	0.781	0.786	0.781	0.826	0.784	0.497	0.442
Cc1cn(-c2cc(NC(=O)c3ccc(C)c(Nc4nccc(-c5cccnc5)n4)c3)cc(C(F)(F)F)c2)cn1 [nilotinib]	0.834	0.742	0.537	0.816	1.47	1.48	1.53	1.51
Cn1cc(C2=Nc3cc(NC(=O)C(N)C4CCCCC4)cc4c3C2=CNNC4=O)cn1 (stereo not given)	0.884	0.979	0.826	0.834	0.992	0.621	0.815	1.88
CCN(CC)CCCCNc1ncc2cc(-c3cc(OC)cc(OC)c3)c(NC(=O)NC(C)(C)C)nc2n1	1.15	1.03	0.942	0.926	0.901	1.09	0.957	0.89
O=C(O)CC[C@H]1CC[C@@](c2cc(F)ccc2F)(S(=O)(=O)c2ccc(Cl)cc2)CC1	0.908	1.04	0.989	0.805	0.852	0.975	0.932	1.04
Oc1nc(-c2ccc(C(F)(F)F)cc2)nc2c1CSCC2	1.15	0.906	0.867	0.822	1.35	1.11	1.15	0.958
CCN(CC)CCNC(=O)c1c(C)[nH]c(/C=C2\C(=O)Nc3ccc(F)cc32)c1C [sunitinib]	1.09	1.08	0.928	1.33	0.86	1.2	0.73	0.857
CS(=O)(=O)CCNCc1ccc(-c2ccc3ncnc(Nc4ccc(OCc5cccc(F)c5)c(Cl)c4)c3c2)o1 [lapatinib]	0.726	0.755	0.828	0.669	0.99	0.906	0.898	0.665
C[C@@H]1CN(CC(=O)Nc2ccc3c(c2)Cc2cccc(-c4cc(=O)cc(N5CCOCC5)o4)c2S3)C[C@H](C)O1	0.976	1.04	0.887	0.896	1.08	0.96	0.878	0.865
COc1ccc(C2=N[C@@H](c3ccc(Cl)cc3)[C@@H](c3ccc(Cl)cc3)N2C(=O)N2CCNC(=O)C2)c(OC(C)C)c1 [Nutlin3]	1	0.984	0.843	0.873	0.861	0.781	0.767	0.894
C=CC(=O)Nc1cc2c(Nc3ccc(F)c(Cl)c3)ncnc2cc1OCCCN1CCOCC1 [canertinib]	0.814	0.878	0.921	0.888	0.721	0.79	0.72	0.639
CS(=O)(=O)c1ccc(C(=O)Nc2ccc(Cl)c(-c3ccccn3)c2)c(Cl)c1	1.07	0.954	0.96	0.872	1	0.969	1.01	1.07
Nc1ccn([C@@H]2O[C@H](CO)[C@@H](O)C2(F)F)c(=O)n1 [gemcitabine.HCl]	0.839	0.772	0.465	0.491	0.901	1.16	1.1	1.16
CNC(=O)c1ccc(N2C(=S)N(c3ccc(C#N)c(C(F)(F)F)c3)C(=O)C2(C)C)cc1F	0.896	0.933	0.864	1.07	0.871	0.847	0.769	0.98
Cc1ccc(NC(=O)c2ccc(CN3CCN(C)CC3)cc2)cc1Nc1nccc(-c2cccnc2)n1 [imatinibmesylate]	0.696	0.74	0.733	0.692	0.55	0.617	1.5	1.1
Cn1nnc2c(C(N)=O)ncn2c1=O [temozolomide]	0.816	0.823	0.844	0.765	0.88	0.843	0.714	0.794
O=C(O)C1(C(=O)O)CCC1.[NH2-].[NH2-].[Pt+2] [carboplatin]	0.765	0.799	0.905	0.829	0.917	0.764	0.917	0.762
CC[C@@H](C(=O)[C@@H](C)[C@@H](O)[C@H](C)[C@@H]1O[C@@H]([C@@H](CC)C(=O)O)CC[C@@H]1C)[C@H]1O[C@]2(C=C[C@@H](O)[C@]3(CC[C@@](C)([C@H]4CC[C@](O)(CC)[C@H](C)O4)O3)O2)[C@H](C)C[C@@H]1C [salinomycin]	0.921	0.999	0.871	1.27	0.88	0.831	0.898	1.16
C[C@@H](Oc1cc(-c2cnn(C3CCNCC3)c2)cnc1N)c1c(Cl)ccc(F)c1Cl	0.965	1.06	0.847	0.861	0.652	0.542	1.17	1.06
COc1cc2nccc(Oc3ccc(NC(=O)C4(C(=O)Nc5ccc(F)cc5)CC4)cc3)c2cc1OC [Cabozantinib]	0.718	0.805	0.831	0.71	0.733	0.704	0.503	0.686
CC(=O)NCC(=O)N1[C@@H]2CC[C@H]1c1ccc(Nc3ncc(C(F)(F)F)c(NC4CCC4)n3)cc12	0.948	1.01	0.872	0.883	0.549	1.05	1.18	1.64
CN(C)CC[C@H](CSc1ccccc1)Nc1ccc(S(=O)(=O)NC(=O)c2ccc(N3CCN(Cc4ccccc4-c4ccc(Cl)cc4)CC3)cc2)cc1[N+](=O)[O-]	0.745	0.762	0.761	0.841	0.902	0.819	0.908	0.796

Reference: the supplement of paper PMC10412459
